mHTT-CaM PPI inh: mHTT-calmodulin interaction abrogation. P42858. AlphaScreen His-mHTT/GST-CaM binding, luminescence. inhibition, % at 15 µM. hit rate 3.6% among 190,000;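 note: 0% = both proteins with DMSO and 100% = one protein alone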
Pf apPOL inh: Pf-apPOL DNA polymerase inhibition; Recombinant Pf-apPOL, molecular beacon fluorescence, 1.5 h; inhibition, % at 10 µM; hit rate 0.25% among 210,000; AID 1794808
An asterisk follows results filed as active. Shown is part of a subset that was picked to be rich in hits. Cut-off read from the data, not from the text of the source: active = inhibition above about 50%; inactive = the rest.

Screening COc1cccc(-n2c(SCC(=O)N3CCCC3)nc3n[nH]c(C)c3c2=N)c1 returned mHTT-CaM PPI inh 20.0 and Pf apPOL inh -2.2.
CC(=O)NC1=NN(C(C)=O)C2(S1)C(=O)N(C(C)=O)c1ccccc12 (configuration not stated) was read as mHTT-CaM PPI inh 5.0 and Pf apPOL inh -3.4.
`CC(C)[C@H]1COCCS(=O)(=O)N1Cc1ccccc1-c1cccc2c1oc1ccccc12` gave mHTT-CaM PPI inh 53.1* and Pf apPOL inh 0.7.
For CCOc1c(O)ccc(C2Oc3ccccc3C3CC(c4cccs4)=NN32)c1[N+](=O)[O-] (configuration not stated) the results were mHTT-CaM PPI inh 54.0* and Pf apPOL inh -7.1.
CC(C)(Oc1ccc(Cl)cc1)C(=O)NCCc1ccccc1 was read as mHTT-CaM PPI inh -38.4 and Pf apPOL inh -0.4.
Cc1ccc(C(=O)N2CCC(COc3ccc(C(=O)N4CCCCC4)cc3)CC2)cc1 was read as mHTT-CaM PPI inh -16.1 and Pf apPOL inh 1.4.
For CC(C)CN1CCn2cc(C(=O)N3CCN(c4ccccc4F)CC3)nc2C1 the results were mHTT-CaM PPI inh 37.8 and Pf apPOL inh -8.6.
For O=[N+]([O-])c1ccccc1NN=C1CCCC1 the results were mHTT-CaM PPI inh 57.7*.
Screening CCN(CC)C1CCN(c2cc(-c3ccccc3)nc3ncnn23)CC1 returned mHTT-CaM PPI inh -4.6 and Pf apPOL inh -2.9.
`O=C1OC(c2cccc(Br)c2)=N/C1=C\c1ccc(F)cc1` gave mHTT-CaM PPI inh 3.0 and Pf apPOL inh -5.2.
`Cc1ccc(CNC(=O)c2nc(-c3ccncc3)cs2)cc1` gave mHTT-CaM PPI inh 14.3 and Pf apPOL inh -6.4.
`O=C(c1ccc2nc(N3C(=O)CCC3=O)sc2c1)N(CCO)c1ccccc1` gave mHTT-CaM PPI inh 10.5 and Pf apPOL inh -3.6.
For COc1ccc(C2CC(=O)C3=C(C2)Nc2ccccc2NC3c2ccc(C)s2)cc1OC (configuration not stated) the results were mHTT-CaM PPI inh 33.0 and Pf apPOL inh -4.8.
`Cc1ccc(C(=O)Nc2ccccc2C(=O)NC(C(=O)NC(C)(C)C)C(C)C)cc1` (configuration not stated) gave mHTT-CaM PPI inh -1.7 and Pf apPOL inh 7.0.
`COc1ccccc1NC(=O)c1ccnc(-c2ccsc2)c1` gave mHTT-CaM PPI inh -0.8 and Pf apPOL inh 2.3.
O=C(O)c1ccc2c(c1)C1C=CCC1C(c1ccc(Cl)cc1Cl)N2 (configuration not stated) was read as mHTT-CaM PPI inh 67.0* and Pf apPOL inh -4.3.
COc1cc(-c2nc3ncccn3c2Nc2ccc(C)cc2)ccc1O was read as mHTT-CaM PPI inh 9.0 and Pf apPOL inh 2.2.
Cc1cccc(NCN2C(=O)S/C(=C\c3ccccc3F)C2=O)c1 was read as mHTT-CaM PPI inh 54.0* and Pf apPOL inh -3.7.
Screening COc1ncc(C(=O)NC(C)CCc2ccccc2)cn1 (configuration not stated) returned mHTT-CaM PPI inh -6.3 and Pf apPOL inh 0.3.
`COc1ccccc1CCC(=O)N1CCc2c(c(-c3nc(C)no3)nn2C)C1` gave mHTT-CaM PPI inh 5.1 and Pf apPOL inh -1.7.
`Clc1ccc(C2Oc3ccccc3C3=C2C(c2cccs2)n2ncnc2N3)cc1` (configuration not stated) gave mHTT-CaM PPI inh 56.0* and Pf apPOL inh -7.7.
`Cc1ccc(CN2CCC3(CC2)N=C(c2cccc(F)c2)C(=O)N3)cc1` gave mHTT-CaM PPI inh 0.9 and Pf apPOL inh 14.1.
`CC(=O)Nc1ccc(S(=O)(=O)NCCSCc2ccc(Cl)c(Cl)c2)cc1` gave mHTT-CaM PPI inh 90.1* and Pf apPOL inh -10.5.
For Cc1ccc(C(=O)Nc2ccc(N3CCOCC3)cc2)cc1C the results were mHTT-CaM PPI inh 10.9 and Pf apPOL inh 3.0.
Screening COc1ccc(C2CCCN2C(=O)Nc2ccc(Br)cc2)cc1 (configuration not stated) returned mHTT-CaM PPI inh 6.7 and Pf apPOL inh -4.4.
CCOc1cc(CN2CCCC2c2c(C)noc2CC)ccc1O (configuration not stated) was read as mHTT-CaM PPI inh 2.3 and Pf apPOL inh 2.4.
Screening CCC(=O)N1CCc2sc(C(=O)N3CCN(c4cccc(Cl)c4)CC3)cc2C1 returned mHTT-CaM PPI inh 17.2 and Pf apPOL inh 1.9.
`CCCC(=O)NC(c1ccc(C)cc1)c1ccc2cccnc2c1O` (configuration not stated) gave mHTT-CaM PPI inh 100.0* and Pf apPOL inh 8.9.
CCCn1c(C(=O)N(C)Cc2ccccc2)cc2sccc21 was read as mHTT-CaM PPI inh -4.2 and Pf apPOL inh -0.5.
`Cc1ccc(CNC(=O)c2c[nH]n3c(=O)c(Cc4ccc(Cl)cc4)c(C)nc23)cc1` gave mHTT-CaM PPI inh 96.0* and Pf apPOL inh -4.0.
O=C(Cc1c(F)cccc1Cl)Nc1nnc(-c2ccsc2)o1 was read as mHTT-CaM PPI inh 57.0* and Pf apPOL inh 8.3.
Screening COc1cccc(CC(=O)N2CCCC(COc3cccc(C(=O)N4CCCC4)c3)C2)c1 (configuration not stated) returned mHTT-CaM PPI inh 1.3 and Pf apPOL inh -4.3.
`CC(C)n1cnnc1C1CCCN(C(=O)Cc2cccs2)C1` (configuration not stated) gave mHTT-CaM PPI inh 4.8 and Pf apPOL inh 8.7.
`N#Cc1ccc(C(=O)N2CCC(CCOc3ccc(F)cc3)CC2)cc1` gave mHTT-CaM PPI inh 0.5 and Pf apPOL inh -2.2.
`Cc1ccc(NS(C)(=O)=O)cc1N=Cc1cc(Br)ccc1O` gave Pf apPOL inh -1.7.
Screening Cc1ccc([C@H]2C[C@@H](n3cc(C4CC4)nn3)[C@H](O)CN2CC2CCCCC2)cc1 returned mHTT-CaM PPI inh 27.4 and Pf apPOL inh -1.9.
For O=C(c1cc2ccccc2[nH]1)N1CCC2(C1)NC(=O)N(Cc1ccc(F)cc1)C2=O (configuration not stated) the results were mHTT-CaM PPI inh -1.8 and Pf apPOL inh -2.4.
For COc1cccc(-c2nc(Cn3ccnc3C)no2)c1 the results were mHTT-CaM PPI inh -8.6 and Pf apPOL inh -1.7.
For S=c1[nH]nc(-c2ccncc2)n1/N=C/C=C/c1ccco1 the results were mHTT-CaM PPI inh inactive.
Clc1ccc(OCCn2cnc3ccccc32)c(Cl)c1 was read as mHTT-CaM PPI inh -0.1 and Pf apPOL inh -5.7.
For Nc1ccc(C2Nc3ccccc3C3C=CCC32)cc1 (configuration not stated) the results were mHTT-CaM PPI inh 85.3* and Pf apPOL inh -11.1.
CCCC1c2cccn2CCN1C(=O)Nc1ccc(C)c(F)c1 (configuration not stated) was read as mHTT-CaM PPI inh 50.7* and Pf apPOL inh 2.7.
For COc1ccc(-c2csc(Nc3ccc(Cl)cc3)n2)cc1F the results were mHTT-CaM PPI inh 95.3* and Pf apPOL inh 5.4.
For CC(=O)Nc1ccc(Nc2nnc(-c3ccc(O)cc3)c3ccccc23)cc1 the results were mHTT-CaM PPI inh 33.0 and Pf apPOL inh -71.2.
Screening O=C1C(Nc2ccccc2)=CC(c2ccccc2[N+](=O)[O-])N1c1ccccc1 (configuration not stated) returned mHTT-CaM PPI inh 66.0* and Pf apPOL inh 1.2.
`Cc1ccc2ccc(C(Nc3ccccn3)c3ccccc3C)c(O)c2n1` (configuration not stated) gave mHTT-CaM PPI inh 68.0* and Pf apPOL inh -32.8.
Screening Cc1ccc(CC(=O)Nc2nnc(C3CC(=O)N(c4ccc(F)cc4)C3)o2)cc1 (configuration not stated) returned mHTT-CaM PPI inh 0.4 and Pf apPOL inh -7.5.
`CCOc1ccccc1NC(=O)N1CCC(c2cnn(-c3cccc(C)c3)c2)CC1` gave mHTT-CaM PPI inh -9.9 and Pf apPOL inh -2.5.

Source: PubChem BioAssay (University of Kansas High Throughput Screening Laboratory)
